Parameters in all cases: scale not given: direction of the effect not stated beside the values
Experiment [1] concerns the target Protein translocase subunit SecA (Escherichia coli (strain K12)) (UniProt P10408). In words: Assay to Identify E. coli SecA ATPase Inhibitors. Conditions: 30 µM. The class given is functional.
The target of experiment [2] is T1, Ubiquitin-activating enzyme e1, putative (Leishmania donovani (strain BPK282A1)) (UniProt E9BSI1).
T1 sequence (whole entry): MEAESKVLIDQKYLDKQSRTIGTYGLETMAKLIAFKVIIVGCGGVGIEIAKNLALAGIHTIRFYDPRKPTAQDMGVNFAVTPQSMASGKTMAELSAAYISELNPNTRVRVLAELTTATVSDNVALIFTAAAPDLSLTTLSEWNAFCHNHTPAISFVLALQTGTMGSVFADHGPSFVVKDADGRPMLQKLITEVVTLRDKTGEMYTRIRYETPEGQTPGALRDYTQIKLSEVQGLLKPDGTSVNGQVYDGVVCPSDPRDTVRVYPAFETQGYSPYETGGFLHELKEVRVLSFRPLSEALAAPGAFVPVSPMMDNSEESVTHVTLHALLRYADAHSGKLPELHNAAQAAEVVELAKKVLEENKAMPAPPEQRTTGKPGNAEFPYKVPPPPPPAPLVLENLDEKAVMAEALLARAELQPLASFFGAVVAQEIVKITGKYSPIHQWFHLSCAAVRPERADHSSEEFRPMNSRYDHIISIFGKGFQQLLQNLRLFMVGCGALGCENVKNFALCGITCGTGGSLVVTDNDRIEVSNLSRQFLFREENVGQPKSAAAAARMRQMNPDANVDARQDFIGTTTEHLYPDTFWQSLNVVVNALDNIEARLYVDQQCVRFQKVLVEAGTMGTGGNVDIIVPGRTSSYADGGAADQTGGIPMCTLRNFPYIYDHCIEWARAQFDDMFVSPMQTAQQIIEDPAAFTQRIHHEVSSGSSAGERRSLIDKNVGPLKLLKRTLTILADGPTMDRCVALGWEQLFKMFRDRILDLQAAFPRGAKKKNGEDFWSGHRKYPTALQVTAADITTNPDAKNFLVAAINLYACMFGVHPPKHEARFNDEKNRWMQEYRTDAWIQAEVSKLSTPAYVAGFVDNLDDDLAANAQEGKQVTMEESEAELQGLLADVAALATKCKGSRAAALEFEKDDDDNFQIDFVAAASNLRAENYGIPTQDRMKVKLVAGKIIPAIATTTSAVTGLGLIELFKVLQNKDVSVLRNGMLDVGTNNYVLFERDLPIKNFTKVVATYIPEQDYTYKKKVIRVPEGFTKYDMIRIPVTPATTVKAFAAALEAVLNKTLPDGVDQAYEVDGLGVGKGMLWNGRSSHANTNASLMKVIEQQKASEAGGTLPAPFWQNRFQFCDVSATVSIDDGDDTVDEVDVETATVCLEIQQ
In words: Leishmania donovani Ubiquitin Activating Enzyme (LdE1). The class given is functional. The following applies: 30 µM.

The target of experiment [3] is AMP-activated protein kinase, AMPK (Homo sapiens) (UniProt P54646+O43741+P54619+Q9UGJ0+Q9Y478+Q13131+Q9UGI9). In words: AMP-dependent Kinase enzyme assay. An in vitro enzyme assay that detects ADP turnover that is directly proportional to AMPK activity. This uses naive AMPK that is activated during the assay with MK-8722. The experiment is classed as functional. The following applies: 30 µM.

For experiment [4], the target named is Sialic acid-binding Ig-like lectin 9 (Homo sapiens) (UniProt Q9Y336). In words: Hs-Siglec9 ALPHAscreen SOP 20170721. The following applies: 10 µM.
Sialic acid-binding Ig-like lectin 9 (Homo sapiens), sequence (Q9Y336 whole entry): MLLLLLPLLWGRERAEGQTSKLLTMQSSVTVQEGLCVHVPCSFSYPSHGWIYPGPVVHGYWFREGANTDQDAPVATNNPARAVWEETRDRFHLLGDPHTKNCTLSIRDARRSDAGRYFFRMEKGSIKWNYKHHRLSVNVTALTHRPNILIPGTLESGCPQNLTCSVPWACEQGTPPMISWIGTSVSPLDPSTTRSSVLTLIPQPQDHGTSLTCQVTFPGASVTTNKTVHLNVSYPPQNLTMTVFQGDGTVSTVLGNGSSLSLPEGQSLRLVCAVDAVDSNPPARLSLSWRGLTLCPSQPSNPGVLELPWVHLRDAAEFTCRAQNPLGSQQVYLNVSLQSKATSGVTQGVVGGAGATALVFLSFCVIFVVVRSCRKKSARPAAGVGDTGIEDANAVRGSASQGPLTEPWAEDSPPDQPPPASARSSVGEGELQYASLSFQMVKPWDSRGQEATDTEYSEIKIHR
The subject of experiment [5] is Trypanosoma cruzi. In words: Trypanosoma cruzi phosphomannomutase and mannose-1-phosphate guanylyltransferase assay. The class given is functional. The following applies: 10 µM.
For experiment [6], the target named is T2, Arginase-2, mitochondrial (Homo sapiens) (UniProt P78540).
T2 sequence (whole entry): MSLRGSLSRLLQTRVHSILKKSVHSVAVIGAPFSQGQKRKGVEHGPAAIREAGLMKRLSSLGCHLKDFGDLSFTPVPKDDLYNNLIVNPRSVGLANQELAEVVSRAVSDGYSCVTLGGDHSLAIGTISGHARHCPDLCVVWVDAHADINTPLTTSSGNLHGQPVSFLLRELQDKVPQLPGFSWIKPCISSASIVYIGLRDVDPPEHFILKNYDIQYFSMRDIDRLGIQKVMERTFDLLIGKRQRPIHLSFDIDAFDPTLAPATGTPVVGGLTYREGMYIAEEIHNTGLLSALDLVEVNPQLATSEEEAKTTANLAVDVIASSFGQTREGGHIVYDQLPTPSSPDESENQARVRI
In words: in vitro enzyme assay to detect the production of urea directly proportional to the activity of Arginase II. Further: in the data most compounds retested in dose-response had high values. The experiment is classed as functional. The following applies: 33.3 µM.

In experiment [7] the target is T3, Proteasome subunit beta (Trypanosoma cruzi) (UniProt O96673).
T3 sequence (whole entry): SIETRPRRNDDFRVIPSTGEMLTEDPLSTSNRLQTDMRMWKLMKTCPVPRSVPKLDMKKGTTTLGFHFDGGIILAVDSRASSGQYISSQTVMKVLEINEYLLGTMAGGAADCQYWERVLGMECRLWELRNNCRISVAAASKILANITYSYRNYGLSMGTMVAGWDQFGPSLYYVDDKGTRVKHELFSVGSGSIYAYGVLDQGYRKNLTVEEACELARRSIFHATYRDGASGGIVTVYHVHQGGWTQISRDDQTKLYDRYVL
In words: Trypanosoma cruzi proteasome chymotrypsin-like activity (TcProtChymo) assay. Further: in the data most compounds retested in dose-response had high values. The experiment is classed as functional. Conditions: 9.37 µM.

The species entered for experiment [8] is Homo sapiens. In words: To identify inhibition of the IFN signalling (Jak-Stat) pathway via expression of an eGFP reporter gene under the control of an IFN-stimulated response element (ISRE) containing MxA promoter. The experiment is classed as functional. Conditions: 30 µM. (In general: In a reporter assay the amount or activity of a reporter protein is the signal.)

Experiment [9] concerns the target T4, Tyrosyl-tRNA synthetase, putative (Trypanosoma cruzi (strain CL Brener)) (UniProt Q4DSP6).
T4 sequence (whole entry): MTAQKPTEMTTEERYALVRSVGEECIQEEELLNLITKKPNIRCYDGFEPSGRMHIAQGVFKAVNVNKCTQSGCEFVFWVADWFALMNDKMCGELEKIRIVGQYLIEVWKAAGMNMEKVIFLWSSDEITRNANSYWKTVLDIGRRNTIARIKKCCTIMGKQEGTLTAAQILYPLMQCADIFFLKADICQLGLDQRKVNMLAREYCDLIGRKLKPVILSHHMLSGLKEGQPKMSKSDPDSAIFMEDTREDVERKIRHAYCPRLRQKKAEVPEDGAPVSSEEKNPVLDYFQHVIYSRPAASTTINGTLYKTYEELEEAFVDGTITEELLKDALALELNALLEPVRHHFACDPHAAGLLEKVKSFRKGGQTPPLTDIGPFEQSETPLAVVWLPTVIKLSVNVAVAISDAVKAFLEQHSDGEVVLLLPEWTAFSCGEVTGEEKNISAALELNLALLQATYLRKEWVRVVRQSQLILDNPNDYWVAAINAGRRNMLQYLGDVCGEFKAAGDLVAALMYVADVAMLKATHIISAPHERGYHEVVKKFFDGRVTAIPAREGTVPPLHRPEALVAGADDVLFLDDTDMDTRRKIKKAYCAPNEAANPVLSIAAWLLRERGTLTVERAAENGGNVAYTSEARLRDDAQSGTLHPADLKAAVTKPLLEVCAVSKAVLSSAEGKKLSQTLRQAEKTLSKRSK
In words: Trypanosoma cruzi tyrosyl tRNA synthetase (TcYRS) _High Tyrosine SOP. Further: in the data most compounds retested in dose-response had high values. The experiment is classed as functional. The following applies: 30 µM.

In experiment [10] the target is T4, Tyrosyl-tRNA synthetase, putative (Trypanosoma cruzi (strain CL Brener)). In words: Trypanosoma cruzi tyrosyl tRNA synthetase (TcYRS) SOP. Conditions: 30 µM. The class given is functional.
The target in experiment [11] is Chromo domain-containing protein 1 (Saccharomyces cerevisiae (strain ATCC 204508 / S288c) (Baker's yeast)) (UniProt P32657). In words: ScCHD-1 Enzyme Inhibition Assay. Further: in the data most compounds retested in dose-response had high values. The class given is functional. Conditions: 30 µM.
Chromo domain-containing protein 1 (Saccharomyces cerevisiae (strain ATCC 204508 / S288c) (Baker's yeast)), sequence (P32657 whole entry, the tested form may be a part): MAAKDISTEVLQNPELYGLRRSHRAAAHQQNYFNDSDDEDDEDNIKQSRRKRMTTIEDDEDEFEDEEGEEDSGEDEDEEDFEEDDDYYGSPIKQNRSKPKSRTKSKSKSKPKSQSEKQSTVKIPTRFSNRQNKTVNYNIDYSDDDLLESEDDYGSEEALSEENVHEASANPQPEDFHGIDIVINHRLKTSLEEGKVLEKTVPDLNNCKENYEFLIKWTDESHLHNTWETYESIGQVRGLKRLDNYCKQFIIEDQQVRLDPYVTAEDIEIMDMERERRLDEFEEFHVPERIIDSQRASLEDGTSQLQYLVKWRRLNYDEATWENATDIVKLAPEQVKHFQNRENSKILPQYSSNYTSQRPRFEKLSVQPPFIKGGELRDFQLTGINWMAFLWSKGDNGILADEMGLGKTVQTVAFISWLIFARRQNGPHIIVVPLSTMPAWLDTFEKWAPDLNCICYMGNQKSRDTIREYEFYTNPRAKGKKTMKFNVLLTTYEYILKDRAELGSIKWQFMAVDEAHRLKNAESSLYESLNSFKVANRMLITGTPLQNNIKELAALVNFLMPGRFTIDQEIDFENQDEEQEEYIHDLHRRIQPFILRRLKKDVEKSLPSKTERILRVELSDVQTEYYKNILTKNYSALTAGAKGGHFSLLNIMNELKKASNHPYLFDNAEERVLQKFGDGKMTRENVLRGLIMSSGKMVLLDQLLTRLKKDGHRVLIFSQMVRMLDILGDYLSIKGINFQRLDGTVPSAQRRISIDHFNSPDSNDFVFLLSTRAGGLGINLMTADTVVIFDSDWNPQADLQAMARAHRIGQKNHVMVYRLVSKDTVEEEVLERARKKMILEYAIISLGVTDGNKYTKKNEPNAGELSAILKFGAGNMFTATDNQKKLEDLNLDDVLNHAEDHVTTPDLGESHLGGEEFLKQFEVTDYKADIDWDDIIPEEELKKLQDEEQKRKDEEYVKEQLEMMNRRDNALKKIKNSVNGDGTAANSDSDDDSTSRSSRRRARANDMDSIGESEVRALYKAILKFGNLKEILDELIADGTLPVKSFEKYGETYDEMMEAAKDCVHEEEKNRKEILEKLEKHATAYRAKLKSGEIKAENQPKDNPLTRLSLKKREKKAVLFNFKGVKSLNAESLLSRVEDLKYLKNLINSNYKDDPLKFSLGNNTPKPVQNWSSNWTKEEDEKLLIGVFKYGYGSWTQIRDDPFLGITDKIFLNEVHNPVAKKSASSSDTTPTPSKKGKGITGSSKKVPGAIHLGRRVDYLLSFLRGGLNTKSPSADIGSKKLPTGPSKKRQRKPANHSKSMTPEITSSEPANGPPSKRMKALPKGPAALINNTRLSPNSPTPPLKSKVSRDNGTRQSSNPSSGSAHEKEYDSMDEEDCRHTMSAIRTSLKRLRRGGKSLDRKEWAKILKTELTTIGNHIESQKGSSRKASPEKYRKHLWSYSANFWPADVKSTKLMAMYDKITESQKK

8 compounds from ChEMBL document CHEMBL3988442, “University of Dundee, Small-Polar-MMV Screening Library” (2021) can be followed below.

For some of these results: Measured potencies and affinities stand elsewhere.

Protein translocase subunit SecA (Escherichia coli (strain K12)), sequence (P10408 whole entry): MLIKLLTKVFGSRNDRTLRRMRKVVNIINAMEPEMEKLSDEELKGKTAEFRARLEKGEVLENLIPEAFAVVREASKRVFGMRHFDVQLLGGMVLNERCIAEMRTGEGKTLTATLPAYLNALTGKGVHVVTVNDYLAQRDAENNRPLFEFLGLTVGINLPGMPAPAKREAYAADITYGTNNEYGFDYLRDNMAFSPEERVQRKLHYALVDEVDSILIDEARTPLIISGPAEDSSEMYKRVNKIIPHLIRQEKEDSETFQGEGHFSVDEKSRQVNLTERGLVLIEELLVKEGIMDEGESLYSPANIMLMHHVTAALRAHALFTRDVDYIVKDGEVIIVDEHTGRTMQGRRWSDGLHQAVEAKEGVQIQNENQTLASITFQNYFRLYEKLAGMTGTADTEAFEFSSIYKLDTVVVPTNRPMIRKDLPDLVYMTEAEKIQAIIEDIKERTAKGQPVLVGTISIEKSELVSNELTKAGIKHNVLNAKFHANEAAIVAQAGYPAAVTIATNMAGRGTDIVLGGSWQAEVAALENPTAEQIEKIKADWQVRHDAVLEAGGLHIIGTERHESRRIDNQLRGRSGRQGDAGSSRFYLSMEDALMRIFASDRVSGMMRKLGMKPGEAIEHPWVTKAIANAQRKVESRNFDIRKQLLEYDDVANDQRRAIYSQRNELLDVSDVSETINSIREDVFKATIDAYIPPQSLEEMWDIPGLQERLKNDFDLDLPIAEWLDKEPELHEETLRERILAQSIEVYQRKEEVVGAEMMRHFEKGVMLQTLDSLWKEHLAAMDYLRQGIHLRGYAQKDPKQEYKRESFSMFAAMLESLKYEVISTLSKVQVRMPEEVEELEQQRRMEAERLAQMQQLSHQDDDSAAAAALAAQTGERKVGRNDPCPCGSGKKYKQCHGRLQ

As for `COc1cc(CN(C)C(=O)Cc2c(C)nn(C)c2C)ccc1OC(F)F`, the Percent Effect in experiment [1] is 3.46%; in experiment [2] it was -9.72%; in [3], -6.03%; in experiment [4], -7.7%; in experiment [5], -5.15%; in experiment [6] it was 3.09%. The Percent Effect in [7] turned out to be 20.2%; in experiment [8] it was 55.5%; in [9], 5.26%; in experiment [10], 10.3%; in experiment [11], 0.343%.
`Cc1ccc(-c2cn[nH]c2C2CCCN(c3nccc(N)n3)C2)cc1` (stereo not drawn): the Percent Effect was -2.69% in experiment [1]; 20.8% in experiment [2]; 46.7% in [3]; 15.4% in experiment [4]; 5.15% in [5]; -1.77% in experiment [6]. Also, the Percent Effect worked out at 25.6% in [7]; 37.1% in [8]; 7.37% in [9]; 20.5% in experiment [10]; 3.03% in experiment [11].
As for `Cc1nc(CN2CCN(C(=O)COCc3ccccc3)CC2)no1`, the Percent Effect was -3.03% in experiment [1]; 5.41% in experiment [2]; -6.7% in experiment [3]; 10.7% in [4]; 5.96% in experiment [5]; 0.744% in experiment [6]. The Percent Effect in [7] was 9.19%; in experiment [8], -1.99%; in experiment [9] it was -2.15%; in experiment [10], 3.7%; in experiment [11], -7.9%.
As for `Cc1ccc(F)c(-n2nnc(C(=O)O)c2-c2ccncc2)c1`, the Percent Effect is -0.715% in experiment [1]; 13.2% in [2]; 2.72% in experiment [3]; -1.83% in [4]; -3.8% in [5]; -2.37% in experiment [6]. In addition, the Percent Effect is 22.7% in [7]; -8.42% in experiment [8]; 3.19% in experiment [9]; 10.4% in experiment [10]; -1.85% in experiment [11].
As to `CS(=O)(=O)N1CCc2nc(NC(=O)Nc3c(F)cccc3F)sc2C1`, the Percent Effect in experiment [1] is -4.94%; in [2] it was -11%; in [3], -0.62%; in [4], -0.122%; in [5], -5.49%; in experiment [6] it was 0%. The Percent Effect in experiment [7] turned out to be 4.97%; in experiment [8] it was 1.79%; in [9] it was 4.3%; in [10], 12.5%; in experiment [11], 1.62%.
Turning to `CC(=O)NC1CCCN(C(=O)c2ccc(Br)cc2O)C1` (stereo not drawn), the Percent Effect in experiment [1] is -4.72%; in experiment [2], 8.11%; in experiment [3], -9.01%; in experiment [4] it was 7.98%; in experiment [5] it was -2.92%; in [6], 1.6%. Moreover, the Percent Effect in [7] was 5.95%; in [8], 3.4%; in experiment [9] it was 6.4%; in experiment [10], 16.1%; in experiment [11] it was -2.5%.
Consider `Cc1ccc(N2CC[C@H]3C[C@@H](C(=O)N4CCOCC4)O[C@H]3C2)nn1`, for which the Percent Effect in experiment [1] was -2.71%; in experiment [2] it was 13.5%; in experiment [3] it was -1.79%; in experiment [4], -1.51%; in experiment [5], -0.293%; in [6], -0.319%. In addition, the Percent Effect in [7] was 11.6%; in experiment [8], -4.87%; in [9] it was 10.8%; in experiment [10] it was 15.4%; in experiment [11], -1.79%.
For `CNS(=O)(=O)CCCN1CCCC1c1noc(C2CC2)n1` (stereo not drawn), the Percent Effect in experiment [1] was 0.851%; in [2] it was -2.53%; in [3], 9.34%; in experiment [4] it was -2.31%; in [5] it was -2.74%; in experiment [6], 4.56%. Moreover, the Percent Effect in [7] was 9.91%; in [8], 10.4%; in [9] it was 0.493%; in experiment [10], 1.27%; in experiment [11] it was -7.17%.
